Assay in all cases: DAPPL (digital affinity profiling via proximity ligation, sequencing); 10 mM Tris-HCl pH 7.5, 50 mM NaCl, 1 mM DTT, 4% glycerol, room temperature, 30 min; GST-TFs on glutathione beads, 16-mer random dsDNA library, 0.1% formaldehyde crosslink after washing; high values mean tight binding
Common to all, as to conditions: protein: recombinant; tags: N-terminal GST; dsDNA, one strand shown

One test concerns the target T1, ERF (Homo sapiens, UniProt P50548 1-548).
T1 sequence: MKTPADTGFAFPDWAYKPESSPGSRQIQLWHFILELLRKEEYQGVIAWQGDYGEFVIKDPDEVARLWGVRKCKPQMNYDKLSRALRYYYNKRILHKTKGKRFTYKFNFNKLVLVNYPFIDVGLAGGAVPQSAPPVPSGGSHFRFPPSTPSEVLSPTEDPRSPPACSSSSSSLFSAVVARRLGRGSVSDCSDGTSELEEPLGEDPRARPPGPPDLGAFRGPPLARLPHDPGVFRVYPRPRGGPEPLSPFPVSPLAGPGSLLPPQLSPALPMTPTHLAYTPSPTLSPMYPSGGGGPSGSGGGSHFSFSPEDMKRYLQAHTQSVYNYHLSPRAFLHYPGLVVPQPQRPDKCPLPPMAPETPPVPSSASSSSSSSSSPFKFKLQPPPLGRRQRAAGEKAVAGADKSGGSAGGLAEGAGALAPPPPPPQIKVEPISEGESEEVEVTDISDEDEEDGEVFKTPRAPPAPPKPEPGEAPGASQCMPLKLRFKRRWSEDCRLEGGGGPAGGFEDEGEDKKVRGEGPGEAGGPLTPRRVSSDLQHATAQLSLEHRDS
The method, boiled down: (§1)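 Human transcription factors carrying a GST fusion were produced in yeast, bound to glutathione beads, tagged with DNA barcodes and pooled together with a tag-only sample. Each pool was held with 200 nmole of a random double-stranded 16-mer DNA library in Tris/NaCl/DTT/glycerol buffer for 30 min at room temperature, then washed, crosslinked in 0.1% formaldehyde, proximity-ligated with BsaI/T4 ligase (1 h, 37 °C), PCR-amplified and sequenced on an Illumina NextSeq500. Binding signal is the read frequency of each hexamer for a given factor divided by its frequency in the tag-only sample.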

The target in another test is T2, ETV3L (Homo sapiens, UniProt Q6ZN32 1-361).
T2 sequence: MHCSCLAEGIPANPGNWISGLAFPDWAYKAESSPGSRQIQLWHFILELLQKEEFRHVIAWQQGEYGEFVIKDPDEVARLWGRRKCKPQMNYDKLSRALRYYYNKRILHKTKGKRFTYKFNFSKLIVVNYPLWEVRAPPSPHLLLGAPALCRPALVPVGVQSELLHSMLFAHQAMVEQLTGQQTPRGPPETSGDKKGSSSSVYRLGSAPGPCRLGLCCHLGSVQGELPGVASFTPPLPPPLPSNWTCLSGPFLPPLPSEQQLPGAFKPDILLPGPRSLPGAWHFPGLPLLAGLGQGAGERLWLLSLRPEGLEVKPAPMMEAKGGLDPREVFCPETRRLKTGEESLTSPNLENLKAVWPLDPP
An outline of the steps: as §1

A further test addresses T3, ETS2 (Homo sapiens, UniProt P15036 1-469).
T3 sequence: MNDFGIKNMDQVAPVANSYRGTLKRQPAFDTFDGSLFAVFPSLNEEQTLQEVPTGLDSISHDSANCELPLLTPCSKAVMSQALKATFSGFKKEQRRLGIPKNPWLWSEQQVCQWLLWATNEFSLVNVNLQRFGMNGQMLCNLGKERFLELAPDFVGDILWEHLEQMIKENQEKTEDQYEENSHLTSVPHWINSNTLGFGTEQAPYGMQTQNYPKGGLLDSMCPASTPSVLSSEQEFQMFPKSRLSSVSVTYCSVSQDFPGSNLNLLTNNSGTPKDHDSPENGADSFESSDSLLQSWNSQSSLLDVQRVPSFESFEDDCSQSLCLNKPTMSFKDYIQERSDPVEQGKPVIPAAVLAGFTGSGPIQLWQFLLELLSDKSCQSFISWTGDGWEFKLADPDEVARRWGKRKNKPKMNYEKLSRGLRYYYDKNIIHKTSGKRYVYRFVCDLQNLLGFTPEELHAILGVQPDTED
An outline of the steps: as §1

For a further test, the target named is T4, SPDEF (Homo sapiens, UniProt O95238 1-335).
T4 sequence: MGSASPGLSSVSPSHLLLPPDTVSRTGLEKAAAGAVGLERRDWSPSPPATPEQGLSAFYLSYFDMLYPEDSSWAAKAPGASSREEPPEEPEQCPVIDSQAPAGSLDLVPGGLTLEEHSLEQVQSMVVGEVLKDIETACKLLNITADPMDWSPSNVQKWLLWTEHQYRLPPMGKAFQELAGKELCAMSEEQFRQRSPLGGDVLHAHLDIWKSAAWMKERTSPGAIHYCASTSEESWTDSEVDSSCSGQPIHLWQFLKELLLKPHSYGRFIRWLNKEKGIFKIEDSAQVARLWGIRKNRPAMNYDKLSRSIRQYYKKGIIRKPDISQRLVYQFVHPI
The method, boiled down:
as §1

The target in a further test is T5, ETV7 (Homo sapiens, UniProt Q9Y603 1-341).
T5 sequence: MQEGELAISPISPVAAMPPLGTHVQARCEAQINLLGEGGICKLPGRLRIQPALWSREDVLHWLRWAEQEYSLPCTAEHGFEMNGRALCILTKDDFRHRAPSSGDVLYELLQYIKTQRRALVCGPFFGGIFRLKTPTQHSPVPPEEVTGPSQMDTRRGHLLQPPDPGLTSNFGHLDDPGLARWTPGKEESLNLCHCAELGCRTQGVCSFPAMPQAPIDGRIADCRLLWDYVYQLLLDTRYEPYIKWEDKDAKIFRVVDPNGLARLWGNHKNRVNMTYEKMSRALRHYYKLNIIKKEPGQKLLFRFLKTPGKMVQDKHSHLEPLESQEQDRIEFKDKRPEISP
The method, boiled down: as §1

The next test concerns the target T6, ELF5 (Homo sapiens, UniProt Q9UKW6-2 1-255).
T6 sequence: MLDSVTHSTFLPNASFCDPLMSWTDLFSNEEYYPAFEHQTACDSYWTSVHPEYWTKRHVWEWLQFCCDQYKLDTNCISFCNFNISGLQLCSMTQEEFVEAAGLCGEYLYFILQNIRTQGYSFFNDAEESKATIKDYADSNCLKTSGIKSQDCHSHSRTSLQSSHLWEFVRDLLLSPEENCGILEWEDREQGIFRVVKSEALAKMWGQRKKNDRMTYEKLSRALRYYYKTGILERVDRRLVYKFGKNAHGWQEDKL
An outline of the steps: as §1

Another test has as its target T7, ETV3 (Homo sapiens, UniProt P41162-2 1-143).
T7 sequence: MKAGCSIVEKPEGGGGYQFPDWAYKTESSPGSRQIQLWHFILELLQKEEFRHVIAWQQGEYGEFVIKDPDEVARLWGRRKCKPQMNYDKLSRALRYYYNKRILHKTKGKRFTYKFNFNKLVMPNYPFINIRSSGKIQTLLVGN
The method, boiled down: as §1

Another test deals with ETV6 (Homo sapiens, UniProt P41212 1-452). An outline of the steps:
as §1

Chain of ETV6 (P41212 whole entry): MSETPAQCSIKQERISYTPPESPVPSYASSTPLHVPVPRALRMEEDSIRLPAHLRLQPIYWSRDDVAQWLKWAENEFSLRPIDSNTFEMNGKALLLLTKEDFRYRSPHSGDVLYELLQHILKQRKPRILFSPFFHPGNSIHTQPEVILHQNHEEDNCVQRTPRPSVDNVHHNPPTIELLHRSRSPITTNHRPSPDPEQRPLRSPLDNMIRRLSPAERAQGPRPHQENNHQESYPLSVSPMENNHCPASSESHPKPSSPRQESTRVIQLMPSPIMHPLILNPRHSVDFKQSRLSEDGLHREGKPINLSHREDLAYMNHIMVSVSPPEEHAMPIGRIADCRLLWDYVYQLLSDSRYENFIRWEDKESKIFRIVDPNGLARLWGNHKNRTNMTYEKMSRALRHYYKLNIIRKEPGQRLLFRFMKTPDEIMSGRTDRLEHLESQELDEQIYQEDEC

AACATT: the binding signal is 1.33 fold enrichment (6-mer frequency, TF over GST control) with ERF; 1.34 fold enrichment (6-mer frequency, TF over GST control) with ETV3L; 1.29 fold enrichment (6-mer frequency, TF over GST control) in the test with ETS2; 1.16 fold enrichment (6-mer frequency, TF over GST control) with SPDEF; 1.36 fold enrichment (6-mer frequency, TF over GST control) in the test with ETV7; 1.3 fold enrichment (6-mer frequency, TF over GST control) with ELF5. Also, the binding signal is 1.32 fold enrichment (6-mer frequency, TF over GST control) in the test with ETV3 and 1.39 fold enrichment (6-mer frequency, TF over GST control) with ETV6.

Consider AATTAA, for which the binding signal in the test with ERF is 1.31 fold enrichment (6-mer frequency, TF over GST control); with ETV3L, 1.2 fold enrichment (6-mer frequency, TF over GST control); with ETS2, 1.24 fold enrichment (6-mer frequency, TF over GST control); with SPDEF, 1.17 fold enrichment (6-mer frequency, TF over GST control); with ETV7 it was 1.2 fold enrichment (6-mer frequency, TF over GST control); with ELF5, 1.23 fold enrichment (6-mer frequency, TF over GST control). For the same sequence, the binding signal is 1.25 fold enrichment (6-mer frequency, TF over GST control) in the test with ETV3 and 1.32 fold enrichment (6-mer frequency, TF over GST control) with ETV6.

Consider TGGCTT, for which the binding signal with ERF was 1.27 fold enrichment (6-mer frequency, TF over GST control); with ETV3L, 1.17 fold enrichment (6-mer frequency, TF over GST control); with ETS2 it was 1.26 fold enrichment (6-mer frequency, TF over GST control); with SPDEF, 1.11 fold enrichment (6-mer frequency, TF over GST control); with ETV7, 1.31 fold enrichment (6-mer frequency, TF over GST control); with ELF5, 1.18 fold enrichment (6-mer frequency, TF over GST control). In addition, the binding signal in the test with ETV3 is 1.18 fold enrichment (6-mer frequency, TF over GST control); with ETV6, 1.29 fold enrichment (6-mer frequency, TF over GST control).

Regarding CGATTC, the binding signal was 1.09 fold enrichment (6-mer frequency, TF over GST control) with ERF; 1.18 fold enrichment (6-mer frequency, TF over GST control) with ETV3L; 1.24 fold enrichment (6-mer frequency, TF over GST control) with ETS2; 1.13 fold enrichment (6-mer frequency, TF over GST control) with SPDEF; 1.06 fold enrichment (6-mer frequency, TF over GST control) with ETV7; 1.11 fold enrichment (6-mer frequency, TF over GST control) with ELF5. For the same sequence, the binding signal with ETV3 was 1.23 fold enrichment (6-mer frequency, TF over GST control); in the test with ETV6, 1.11 fold enrichment (6-mer frequency, TF over GST control).

Turning to AATGAT, the binding signal in the test with ERF was 1.18 fold enrichment (6-mer frequency, TF over GST control); with ETV3L, 1.24 fold enrichment (6-mer frequency, TF over GST control); with ETS2 it was 1.12 fold enrichment (6-mer frequency, TF over GST control); in the test with SPDEF, 1.13 fold enrichment (6-mer frequency, TF over GST control); with ETV7 it was 1.2 fold enrichment (6-mer frequency, TF over GST control); with ELF5, 1.06 fold enrichment (6-mer frequency, TF over GST control). Further, the binding signal is 1.21 fold enrichment (6-mer frequency, TF over GST control) with ETV3 and 1.24 fold enrichment (6-mer frequency, TF over GST control) with ETV6.

Regarding CCATAT, the binding signal with ERF was 1.23 fold enrichment (6-mer frequency, TF over GST control); with ETV3L it was 1.27 fold enrichment (6-mer frequency, TF over GST control); in the test with ETS2 it was 1.22 fold enrichment (6-mer frequency, TF over GST control); with SPDEF, 1.33 fold enrichment (6-mer frequency, TF over GST control); in the test with ETV7 it was 1.16 fold enrichment (6-mer frequency, TF over GST control); with ELF5 it was 1.24 fold enrichment (6-mer frequency, TF over GST control). The binding signal with ETV3 is 1.19 fold enrichment (6-mer frequency, TF over GST control); in the test with ETV6, 1.15 fold enrichment (6-mer frequency, TF over GST control).

Regarding CTTCTT, the binding signal with ERF is 1.53 fold enrichment (6-mer frequency, TF over GST control); with ETV3L, 1.59 fold enrichment (6-mer frequency, TF over GST control); with ETS2, 1.35 fold enrichment (6-mer frequency, TF over GST control); with SPDEF, 1.54 fold enrichment (6-mer frequency, TF over GST control); with ETV7 it was 1.44 fold enrichment (6-mer frequency, TF over GST control); with ELF5 it was 1.65 fold enrichment (6-mer frequency, TF over GST control). For the same sequence, the binding signal with ETV3 was 1.6 fold enrichment (6-mer frequency, TF over GST control); with ETV6, 1.64 fold enrichment (6-mer frequency, TF over GST control).

The values are drawn from paper PMC7862700, “An all-to-all approach to the identification of sequence-specific readers for epigenetic DNA modifications on cytosine”.
